PubChem BioAssay (NCI)
About 83,000 compounds went through this panel and 20% of them were active in at least one assay; those are over-represented in the sample as a whole.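 Cell lines were cultured in 96-well plates, exposed to a single compound concentration, and assessed for percent growth 48 hours later.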 Values without a mark were called inactive. Calls of active or inactive are those of the source. How the source made its calls: active means growth percent below 10; inactive means the rest.

What was measured:
Experiment in all cases: NCI-60 one-dose screen, 48 h (100 = growth as untreated, 0 = no growth, -100 = all killed)
Conditions in all cases: 10 µM unless noted
NCI-H23 lung = tested on: NCI-H23 lung
NCI-H226 lung = tested on: NCI-H226 lung
NCI-H322M lung = tested on: NCI-H322M lung
HOP-62 NSCLC = tested on: HOP-62 NSCLC
NCI-H460 lung = tested on: NCI-H460 lung
HOP-92 NSCLC = tested on: HOP-92 NSCLC
NCI-H522 lung = tested on: NCI-H522 lung
A549/ATCC NSCLC = tested on: A549/ATCC NSCLC
786-0 renal = tested on: 786-0 renal
COLO 205 colon = tested on: COLO 205 colon

Compound | growth (NCI-H23 lung) | growth (NCI-H226 lung) | growth (NCI-H322M lung) | growth (HOP-62 NSCLC) | growth (NCI-H460 lung) | growth (HOP-92 NSCLC) | growth (NCI-H522 lung) | growth (A549/ATCC NSCLC) | growth (786-0 renal) | growth (COLO 205 colon)
O=S(=O)(Nc1ccc(C2CC2)cc1)c1ccc(-c2cnc(C3CC3)o2)cc1 | 73.9% | 74.9% | 92.3% | 62.2% | 73.2% | 77.3% | 59.6% | 62.2% | 88.5% | 88.9%
COc1ccc2c(C3=C(c4cn(C)c5ccccc45)C(=O)NC3=O)coc2c1 | 34.8% | 20.3% | 58.4% | 45.3% | 9.16% (active) | 25.3% | -29.5% (active) | 38.7% | 44.9% | 1.81% (active)
Cc1cn(-c2cc(NC(=O)c3cncc(C#Cc4cnc5ccc(O[C@H]6CCOC6)nn45)c3)cc(C(F)(F)F)c2)cn1 | 53.7% | 44.9% | 105% | 87.9% | 99.9% | -9.26% (active) | 93.2% | 91.7% | 105% | 69.1%
O=C(CN1CCN(c2cc(=O)n(-c3ccccc3)c3ccccc23)CC1)Nc1ccc([N+](=O)[O-])cc1 | 82.5% | 83.5% | 88.1% | 95.1% | 94.3% | 76.5% | 82.5% | 95.1% | 90.5% | 107%
Cc1cc(-c2ccc3nc(N)sc3c2)nc2ccc3[nH]ncc3c12 | 39.4% | 53% | 67.1% | 31.6% | 14% | 36.2% | 6.95% (active) | 45.4% | 64.8% | 12.5%
CN1CCN(Cc2ccc(NC(=O)c3cncc(C#Cc4[nH]nc5ncncc45)c3)cc2C(F)(F)F)CC1 | 57.1% | 55% | 75.1% | 65.7% | 64.3% | -16% (active) | 66.2% | 84.3% | 86.3% | 16.5%
CS(=O)c1nccc(-c2c(-c3ccc(F)c(OCCc4ccc(F)cc4)c3)nc3sccn23)n1 (stereo not given) | 7.95% (active) | 111% | 65.4% | 99.7% | 59.1% | 47.1% | -61.7% (active) | 101% | 95.3% | 102%
Oc1ccc(CSc2nnc(-c3ccc(Br)cc3)n2-c2ccccc2)c2cccnc12 | 38.2% | 44.7% | 52.4% | 16.1% | 7.57% (active) | 31.9% | 28.5% | 26.3% | 43.2% | 99.6%
COc1cnc2c(c1)C(=O)c1c-2n(CCCn2ccnc2)c(=O)c2cc(OC)c(OC)cc12 | -1.32% (active) | 29.7% | -8.33% (active) | -47.5% (active) | -47.9% (active) | -12.2% (active) | -80.5% (active) | -14.9% (active) | -14.9% (active) | -85.2% (active)
O=C(NNc1nc2cc(F)ccc2n2cncc12)c1cnccn1 | 37.4% | 44.6% | 25.4% | 36.1% | 4.66% (active) | 63.7% | 24.3% | 22.2% | 10% | 19.5%
COc1ccc(NC(=O)[C@H](C)N)cc1C(=O)Nc1cccc(-c2cc(=O)c3c(OC)c(OC)c(OC)cc3o2)c1 | 64.4% | 67.2% | 67.7% | 67.3% | 52.4% | -4.58% (active) | 82% | 76.5% | 63.5% | 69.6%
O=C(NNc1nc2cc(F)c(F)cc2n2cccc12)c1cccnn1 | 25.9% | 4.29% (active) | 26.2% | 20.2% | 8.06% (active) | 75.4% | -8.32% (active) | 14.1% | 19.2% | 9.86% (active)
CCNCc1c(-c2cccc(OC(F)(F)F)c2)[nH]c2ccc(N3CCCC3)cc2c1=O | 24.9% | 37.1% | 30.3% | 29.2% | 8.9% (active) | 43.4% | 32.5% | 40.2% | 28.2% | 17.9%
CC1=CC(=O)CC(C)(C)[C@@]1(O)/C=C/C(C)=C\C(=O)O | -29.3% (active) | -46.5% (active) | -11.3% (active) | -41.6% (active) | -6.19% (active) | -14.6% (active) | -41.6% (active) | -27.6% (active) | -43.2% (active) | -57.6% (active)
O=C(Nc1cc(Cl)cc(Cl)c1)Nc1nc2ccc([N+](=O)[O-])cc2s1 | -37.7% (active) | -9.83% (active) | 9.2% (active) | -4.21% (active) | 1.08% (active) | -6.65% (active) | 1.99% (active) | 9.1% (active) | 11% | -49.2% (active)
COc1cc(-c2noc(C[C@@H](NC(=O)OCc3ccccc3)C(C)C)n2)cc(OC)c1OC | 96.9% | 101% | 92.3% | 94.4% | 102% | 88.3% | 92.1% | 100% | 101% | 117%
COc1cnc2c(c1)C(=O)c1c-2n(CCCNCC2CC2)c(=O)c2cc(F)ccc12 | -44.5% (active) | -14.1% (active) | -1.44% (active) | -31.6% (active) | -66.6% (active) | -5.96% (active) | -55.3% (active) | -61.9% (active) | -32.4% (active) | -45.8% (active)
COc1ccc([C@@H]2[C@@H](O)C(=O)N2c2cc(OC)c(OC)c(OC)c2)cc1 | 25.6% | -7.75% (active) | 43.1% | 22.7% | 3.07% (active) | -1.78% (active) | -21.2% (active) | 23.3% | 19.2% | -78.7% (active)
CNC(=O)c1cc(Oc2ccc3nc(NC(=O)c4ccc(CN5CCCN(C)CC5)c(C(F)(F)F)c4)sc3c2)ccn1 | 23% | 82.9% | 32.2% | 11.5% | 5.57% (active) | 37.7% | -56.6% (active) | 39.9% | -76.3% (active) | -64.4% (active)
COc1cc(CNC(=O)Cc2ccccc2[N+](=O)[O-])ccc1OCC(=O)NO | 102% | 100% | 107% | 102% | 114% | 101% | 102% | 106% | 106% | 104%
Cc1ccc(Cc2cnc(NC(=O)/C(C#N)=C/c3ccc(-c4ccc(Cl)cc4)o3)s2)cc1 | 91.3% | 117% | 84.9% | 101% | 83.8% | 66.9% | 96.9% | 103% | 99.9% | 93.8%
CCCCSc1nnc(-c2ccc(-c3ccc(Cl)cc3)nc2C)o1 | 95% | 95.9% | 103% | 108% | 101% | 93.4% | 98% | 102% | 96.9% | 101%
COc1ccc(-c2nnc(SCc3ccc(O)c4ncccc34)o2)cc1 | 38.2% | 63.7% | 49.3% | 32.2% | 14.9% | -2.2% (active) | 27.2% | 41.2% | 38.2% | 102%
COC(=O)Nc1ccc(-c2nc(-c3cccc(O)c3)c(-c3ccnc(Br)c3)[nH]2)cc1 | 67.2% | 63.8% | 68.4% | 64.7% | 26.8% | 51.5% | 56% | 62.2% | 34.6% | 95.4%
COc1ccc2oc3c4[nH]c5ccccc5c4c4c(c3c2c1)C(=O)N(O)C4=O | 91.8% | 93.8% | 108% | 102% | 99.5% | 81% | 99.3% | 108% | 101% | 111%
